NOMO-1 viab: STK33 inhibitor candidate reducing NOMO-1 cell viability | actives 7.5% (n = 37,000) | inhibition, % (concentration not given with the values) | NOMO-1 AML viability, CellTiter-Glo luminescence, 72 h; in the data active means inhibition above about 80%; inconclusive means no clear call, values can overlap the other calls
MITF inhib: blocks MITF activity. TRPM1 promoter luciferase, luminescence, 24 h. inhibition, % (concentration not given with the values). actives 0.28% (n = 37,000); in the data active means inhibition above about 85%; inconclusive means no clear call, values can overlap the other calls; inactive means below about 68%;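 further: human melanocyte line stably carrying TRPM1 promoter luciferase reporter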
Hedgehog inh: Sonic Hedgehog pathway inhibition; Shh-LIGHT2 Gli-luciferase reporter, 30 h; inhibition, % (concentration not given with the values); actives 2.1% (n = 22,000); AID 2313;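 active means mean inhibition across valid replicates above about 65%, limit read from the data; inconclusive means mean under the limit, yet half or more replicates past it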;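 further: pathway switched on by Shh-conditioned medium diluted 1 in 25 in low serum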
Of the large screens only hits and unclear results are named; the others gave an inactive call. The list is not random: actives were taken first. Their share in the collection is about 7.8%.

COc1ccc(NC(=O)CNC(=O)c2ccccc2C)cc1	none (no result: Hedgehog inh)
N#Cc1cccc(CSc2nnc(SCc3cccc(C#N)c3)s2)c1	Hedgehog inh 67.8
C[C@H]1CN([C@@H](C)CO)C(=O)Cc2cc(NC(=O)Nc3ccc(C(F)(F)F)cc3)ccc2O[C@@H]1CN(C)Cc1ccc(Oc2ccccc2)cc1	none
C[C@H](CO)N1C[C@H](C)[C@@H](CN(C)CC2CCCCC2)Oc2ccc(NC(=O)Nc3ccc(C(F)(F)F)cc3)cc2C1=O	NOMO-1 viab 127
C[C@@H]1CN([C@H](C)CO)C(=O)c2cc(NS(=O)(=O)c3ccc(F)cc3)ccc2O[C@@H]1CN(C)Cc1ccc(C(F)(F)F)cc1	NOMO-1 viab 112.0
COc1ccccc1NC(=O)C1=C(C)NC(SCC(N)=O)=C(C#N)C1c1ccccc1 (stereo unspecified)	none (no result: Hedgehog inh)
Cc1cccc(NC(=O)CSc2nnc(-c3cccs3)n2-c2ccccc2)c1C	none (no result: Hedgehog inh)
CCOC(=O)c1c(NC(=O)CSc2nnc(C)s2)sc(C)c1C	none (no result: Hedgehog inh)
Cc1ccc(NC(=O)CC(N)C(=O)O)cc1 (stereo unspecified)	none (no result: Hedgehog inh)
C[C@H]1CN([C@@H](C)CO)C(=O)c2cc(NS(=O)(=O)c3ccc(F)cc3)ccc2O[C@@H]1CN(C)Cc1ccc(Cl)c(Cl)c1	NOMO-1 viab 110
COc1cc(C(=O)NC(C)C(=O)O)cc(OC)c1OC (stereo unspecified)	none (no result: Hedgehog inh)
O=C(CSc1nnc(-c2ccncc2)n1-c1ccc(F)cc1)c1ccc(Cl)cc1	none (no result: Hedgehog inh)
COc1ccc(NC(=O)Nc2ccc3c(c2)C(=O)N([C@@H](C)CO)C[C@H](C)[C@H](CN(C)Cc2ccc(C(F)(F)F)cc2)O3)cc1	none
COc1ccc(S(=O)(=O)N(C)C[C@H]2Oc3c(NC(=O)Nc4ccc(C(F)(F)F)cc4)cccc3C(=O)N([C@@H](C)CO)C[C@H]2C)cc1	NOMO-1 viab 121
C[C@H](CO)N1C[C@H](C)[C@@H](CN(C)Cc2ccc(C(=O)O)cc2)Oc2c(NC(=O)c3ccc(-c4nccs4)cc3)cccc2C1=O	none
CCN(CC)c1ncc2c(NCc3ccccc3)nc(SCc3ccccc3)nc2n1	none
CCc1c(C)nc(SCC(=O)Nc2ccc(Cl)cc2)[nH]c1=O	none (no result: Hedgehog inh)
CC1OC(OC2C(CO)OC(OC(=O)[C@]34CCC(C)(C)CC3C3=CCC5[C@@]6(C)CC[C@H](OC7OC(C)C(OC8OCC(O)(COC9OCC(O)C(OC%10OCC(OC%11OCC(O)(CO)C%11O)C(O)C%10O)C9O)C8O)C(O)C7O)C(C)(C)C6CC[C@@]5(C)[C@]3(C)CC4)C(O)C2O)C(O)C(O)C1O (stereo partly specified)	NOMO-1 viab 100
C[C@H]1CN([C@@H](C)CO)C(=O)c2cc(NS(=O)(=O)c3ccc(F)cc3)ccc2O[C@H]1CN(C)Cc1ccc(-c2ccccc2)cc1	none (no result: Hedgehog inh)
COc1ccc(-c2cc(=O)c3c(O)c(OC)c(O[C@@H]4O[C@H](CO)[C@@H](O)[C@H](O)[C@H]4O[C@@H]4O[C@@H](C)[C@H](O)[C@@H](O)[C@H]4O)cc3o2)cc1	none
C[C@@H]1CN([C@@H](C)CO)C(=O)c2cccc(NC(=O)c3ccc(-c4nccs4)cc3)c2O[C@H]1CN(C)CC1CCCCC1	NOMO-1 viab 109.3
C[C@@H]1CCCCO[C@@H](CN(C)Cc2ccc(Cl)c(Cl)c2)[C@@H](C)CN([C@H](C)CO)C(=O)c2cc(NC(=O)Nc3cccc4ccccc34)ccc2O1	none
O=C1CCCC(Cn2cncn2)C1 (stereo unspecified)	none
CC1CCC2(OC1)OC1CC3C4CC=C5C[C@@H](O)CC(O)[C@]5(C)C4CC[C@]3(C)C1C2C (stereo partly specified)	none
N#CC(=S)Nc1ccc(F)cc1	none
CC(=O)CCc1ccc(Oc2ccc(C(F)(F)F)cn2)cc1	none (no result: Hedgehog inh)
C[C@@H]1CN([C@@H](C)CO)C(=O)c2cc(NS(=O)(=O)c3ccc(Cl)cc3)ccc2O[C@@H]1CN(C)Cc1ccc(Cl)c(Cl)c1	NOMO-1 viab 116
C[C@H]1CN([C@@H](C)CO)C(=O)c2cccc(NC(=O)c3ccc(-c4nccs4)cc3)c2O[C@H]1CN(C)CC1CCCCC1	none
Cc1noc(C)c1S(=O)(=O)Nc1ccc2c(c1)C(=O)N([C@@H](C)CO)C[C@H](C)[C@@H](CN(C)Cc1ccc(Cl)c(Cl)c1)O2	none
Cc1ccc(S(=O)(=O)Nc2ccc3c(c2)C(=O)N([C@H](C)CO)C[C@H](C)[C@@H](CN(C)Cc2ccc4c(c2)OCO4)OCCCC[C@@H](C)O3)cc1	none
Cc1noc(C)c1NC(=O)Nc1cccc2c1O[C@@H](CN(C)S(C)(=O)=O)[C@H](C)CN([C@H](C)CO)C2=O	none
O=c1cc(-c2ccccc2)oc2c(O)c(O)ccc12	NOMO-1 viab 101.0
COC(=O)c1c(NC(=O)C2CC(=O)NN2Cc2ccccc2)sc2c1CCC(C)C2 (stereo unspecified)	NOMO-1 viab 108.9 (no result: Hedgehog inh)
COc1ccc(S(=O)(=O)Nc2cccc3c2O[C@H](CN(C)C(=O)NC2CCCCC2)[C@@H](C)CN([C@@H](C)CO)C3=O)cc1	none
Cc1nc(SCC(=O)NCc2ccco2)c2c3c(sc2n1)CCC3	none (no result: Hedgehog inh)
O=c1c(-c2ccc(O)cc2)coc2cc(O[C@@H]3O[C@H](CO)[C@@H](O)[C@H](O)[C@H]3O)cc(O)c12	NOMO-1 viab 96
CC(C)c1c(O)ccc2c1CCC1C(C)(C)CCC[C@]21C (stereo partly specified)	NOMO-1 viab 109, MITF inhib 106, Hedgehog inh inconclusive
C[C@@H]1CCCCO[C@H](CN(C)C(=O)Nc2ccc(C(F)(F)F)cc2)[C@@H](C)CN([C@H](C)CO)C(=O)c2cc(NS(=O)(=O)c3ccc(Cl)cc3)ccc2O1	NOMO-1 viab 119.5
N#Cc1c(N)nc(SCC(=O)c2ccc(Cl)cc2)c(C#N)c1-c1ccco1	none (no result: Hedgehog inh)
O=C(CC1OCCN(Cc2ccccc2)C1=O)Nc1cccc(Cl)c1 (stereo unspecified)	none (no result: Hedgehog inh)
Oc1ccc(CNc2cccc(C(F)(F)F)c2)c2cccnc12	NOMO-1 viab 104.4, Hedgehog inh inconclusive
CCOc1ccc(C(=O)NC2CCCCC2)cc1	none
O=C(NC(C(=O)O)C12CC3CC(CC(C3)C1)C2)c1ccc(F)cc1 (stereo unspecified)	none (no result: Hedgehog inh)
CCOc1ccc2nc(SCC(=O)Nc3c(C)cccc3C)[nH]c2c1	none (no result: Hedgehog inh)
C[C@@H]1CN([C@@H](C)CO)C(=O)Cc2cc(NC(=O)Nc3ccc(C(F)(F)F)cc3)ccc2O[C@@H]1CN(C)Cc1ccccc1	NOMO-1 viab inconclusive
Clc1cc2c(c(C[n+]3ccccc3)c1)OCOC2	none
C[C@@H]1CN([C@@H](C)CO)C(=O)c2cccc(NC(=O)CCCCCC(=O)Nc3ccccc3N)c2O[C@@H]1CN(C)C(=O)Nc1ccc(C(F)(F)F)cc1	NOMO-1 viab 118 (no result: Hedgehog inh)
COc1ccc(CN2C(=O)C(O)(CC(=O)c3cccs3)c3ccccc32)cc1OC (stereo unspecified)	NOMO-1 viab 106.3 (no result: Hedgehog inh)
O=C(CC1Sc2ncnn2C1=O)Nc1ccc(Cl)cc1 (stereo unspecified)	NOMO-1 viab 107 (no result: Hedgehog inh)
O=C(NCc1cccnc1)c1cc(-c2cccc(Cl)c2)nc2ccccc12	none (no result: Hedgehog inh)
COc1ccc(NC(=O)COc2ccccc2Cl)c([N+](=O)[O-])c1	none (no result: Hedgehog inh)
C[C@@H]1CN([C@H](C)CO)C(=O)Cc2cc(NC(=O)C3CC3)ccc2O[C@H]1CN(C)Cc1ccc(C(=O)Nc2ccccc2N)cc1	none (no result: Hedgehog inh)
COc1ccc(CN(C)C[C@@H]2Oc3ccc(NS(=O)(=O)c4ccc(OC)cc4)cc3C(=O)N([C@H](C)CO)C[C@@H]2C)cc1	none
CCC(Sc1n[nH]c(N)n1)C(=O)Nc1ccc(C)cc1C (stereo unspecified)	none (no result: Hedgehog inh)
CC(Oc1ccc(C(=O)Nc2ccc(Cl)cc2)cc1)C(=O)Nc1ccc(Br)cc1 (stereo unspecified)	NOMO-1 viab 136 (no result: Hedgehog inh)
COc1ccc([N+](=O)[O-])cc1NC(=O)C1(c2ccc(OC)c(OC)c2)CCCCC1	none (no result: Hedgehog inh)
